Here are results for 5 compounds from PubChem BioAssay (NCATS).

Unmarked numbers belong to inactive results. Records with an inconclusive call do not appear. Active and inactive are the calls of the source. Unless noted, calls come from the whole dose curve; as a rule, active = well fitted curve in the direction sought with a large enough effect; inconclusive = small, poorly fitted or top-dose-only effect, or another doubt; inactive = no such curve, though single readings can be large; an effect the other way counts as inactive or inconclusive.

In experiment [1] the target is Lysosomal acid glucosylceramidase (Homo sapiens) (UniProt P04062). The experiment in a line: Glucocerebrosidase-p2 (AID 348; in the data active = potency below about 10 µM; note: potency is the fitted concentration of half-maximal effect). The note with it: purified GBA, blue fluorogenic substrate, 40 min. Put shortly: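 Normal human glucocerebrosidase (0.2 nM) with blue fluorogenic substrate (80 uM final) in citrate/phosphate pH 5.9 with 10mM sodium taurocholate, 0.01% tween-20; 40 min RT, NaOH/glycine stop; fluorescence Ex 365/Em 440; AC50 from a titration from 0.6 nM upwards.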
Sequence of Lysosomal acid glucosylceramidase (Homo sapiens) (P04062 whole entry, looked up): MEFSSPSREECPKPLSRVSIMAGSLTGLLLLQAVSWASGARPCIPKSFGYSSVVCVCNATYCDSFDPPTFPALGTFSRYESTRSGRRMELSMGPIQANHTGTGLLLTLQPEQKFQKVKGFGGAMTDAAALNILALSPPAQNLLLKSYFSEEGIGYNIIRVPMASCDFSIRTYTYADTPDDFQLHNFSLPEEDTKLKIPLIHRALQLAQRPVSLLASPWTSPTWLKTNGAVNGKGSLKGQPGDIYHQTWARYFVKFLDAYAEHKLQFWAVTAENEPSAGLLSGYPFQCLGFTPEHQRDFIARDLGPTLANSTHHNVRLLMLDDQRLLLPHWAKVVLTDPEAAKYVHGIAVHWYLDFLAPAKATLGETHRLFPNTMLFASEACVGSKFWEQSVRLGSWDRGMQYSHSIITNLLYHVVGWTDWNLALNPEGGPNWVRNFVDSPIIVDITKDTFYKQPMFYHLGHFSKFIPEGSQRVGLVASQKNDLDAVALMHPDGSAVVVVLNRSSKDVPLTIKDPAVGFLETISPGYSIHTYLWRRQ

A short description of experiment [2]: AP1 Signaling Pathway (AID 357; active = well fitted curve in either direction with a large enough effect, not every such curve was filed as active;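 note: ME-180 reporter cells stimulated with EGF at its EC50 level; % is set by controls: 0 for no effect and ±100 for the full control effect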). The following applies: ME-180 AP-1-bla reporter, EGF-induced, beta-lactamase ratio, 5 h; at 7.69 µM (top of the series) unless noted. The essentials: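 Modulation of EGF-driven AP-1 transcription was assessed with a beta-lactamase reporter in ME-180 cells. Compound and EC50 EGF were co-incubated 5 hours at 37 °C before 2.5-hour CCF4 loading at room temperature and dual-emission reading.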

Experiment [3] has as its target Cytochrome P450 1A2 (Homo sapiens) (UniProt P05177). The experiment in a line: p450-cyp1a2 (AID 410; calls by dose curve; note: potency is the fitted concentration of half-maximal effect). The following applies: recombinant CYP1A2, luciferin-ME demethylation, luminescence; series mostly up to 57 µM. The essentials: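 20nM CYP1A2, 100uM Luciferin-ME (=Km), 100mM KPO4; cpd 10 min RT; +NADPH regen, 60 min RT; stop/detect 20 min; luminescence. Normalized to furafylline 57 uM = full inhibition.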

The nature of experiment [4]: NFAT Signaling Pathway (AID 444; active = well fitted curve in either direction with a large enough effect, not every such curve was filed as active;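 note: carbachol stimulus at about its EC50 of 1 µM final; % is set by controls: 0 for no effect and ±100 for the full control effect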). The note with it: Jurkat NFAT-bla M1, carbachol, beta-lactamase ratio, 5 h; at 7.69 µM (top of the series) unless noted. Put shortly:
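Jurkat cells with NFAT-driven β-lactamase reporter and co-expressed M1 receptor, stimulated with carbachol (final 1 uM, ~EC50), compound titration, 5 h at 37 °C. CCF4 loaded 1 h at RT; 460/530 nm ratio gave %activity and AC50.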

Experiment [5] in a line: Stat Signaling Pathway (AID 446; active = well fitted curve in either direction with a large enough effect, not every such curve was filed as active;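 note: ME-180 cervical cancer cells given 40 pM IL-6 alongside compound; SIE-controlled beta-lactamase reporter measured as 460/530 nm FRET emission ratio; % is set by controls: 0 for no effect and ±100 for the full control effect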). The following applies: ME-180 SIE beta-lactamase reporter, IL-6 stimulated, 5 h; at 7.69 µM (top of the series) unless noted. Put shortly:
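Emission at 460 and 530 nm (excitation 405 nm) reports SIE-controlled beta-lactamase in ME-180 cells. Cells received compound with 40 pM IL-6 for 5 hrs at 37 C; data scaled between 300 pM IL-6 and 125 nM JAK-inhibitor controls.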

For experiment [6], the target named is Glucocorticoid receptor (Homo sapiens) (UniProt P04150). The experiment in a line: GR-GFP Redistribution (AID 450;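 active = compounds whose dose series gives a full or clear partial fitted curve of increased nuclear translocation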; note: potency is the fitted concentration of half-maximal effect). The note with it: U2OS GR-GFP nuclear translocation, laser cytometry, 2 h.
Sequence of Glucocorticoid receptor (Homo sapiens) (P04150 whole entry, looked up, the tested form may be a part): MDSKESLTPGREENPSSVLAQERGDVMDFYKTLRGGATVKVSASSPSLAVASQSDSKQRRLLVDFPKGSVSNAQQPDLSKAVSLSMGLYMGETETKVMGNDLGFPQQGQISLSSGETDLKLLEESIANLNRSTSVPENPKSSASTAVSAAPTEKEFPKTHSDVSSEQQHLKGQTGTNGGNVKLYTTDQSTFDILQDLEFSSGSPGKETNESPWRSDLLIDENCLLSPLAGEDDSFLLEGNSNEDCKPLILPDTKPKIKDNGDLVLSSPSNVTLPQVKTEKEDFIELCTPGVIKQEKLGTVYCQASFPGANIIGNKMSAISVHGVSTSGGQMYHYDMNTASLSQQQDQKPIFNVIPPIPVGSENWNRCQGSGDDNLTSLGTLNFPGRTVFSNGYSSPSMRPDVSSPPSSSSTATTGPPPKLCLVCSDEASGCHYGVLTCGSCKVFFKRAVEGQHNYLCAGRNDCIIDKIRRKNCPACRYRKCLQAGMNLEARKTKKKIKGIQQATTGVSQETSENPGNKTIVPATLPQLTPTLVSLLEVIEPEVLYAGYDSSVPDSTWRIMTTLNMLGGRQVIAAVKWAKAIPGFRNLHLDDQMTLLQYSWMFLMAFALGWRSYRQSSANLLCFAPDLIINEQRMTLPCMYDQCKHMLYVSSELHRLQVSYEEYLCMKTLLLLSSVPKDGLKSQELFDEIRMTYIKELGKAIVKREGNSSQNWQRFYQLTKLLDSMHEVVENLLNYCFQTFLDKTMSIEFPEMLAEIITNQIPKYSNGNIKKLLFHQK
Experiment [7] shares this target. The experiment in a line: GR-EFC Redistribution (AID 451; calls by dose curve; note: potency is the fitted concentration of half-maximal effect). The following applies: CHO-K1 GR-EFC translocation, beta-gal luminescence, 2 h. The essentials: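 CHO-K1 cells expressing nuclear EA and GR-ED fragments of b-gal; compounds titrated up to 46 uM final, 2 h at 37 C. GR nuclear translocation read as complemented b-gal luminescence after 1 h RT detection.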

In experiment [8] the target is Mitogen-activated protein kinase 10 (Mus musculus) (UniProt Q61831). Put plainly: JNK3 AlphaScreen Assay (AID 530; active = well fitted curve in either direction with a large enough effect, not every such curve was filed as active;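 note: kinase came from lysate of stimulated human HepG2 cells; signal reports phosphorylation of biotinylated GST-cJun 1-79 at Ser73 with 10 µM ATP; % is set by controls: 0 for no effect and ±100 for the full control effect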). The note with it: JNK3 lysate, c-Jun phosphorylation; series mostly up to 57.1 µM. Put shortly:
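HepG2 lysate (IL-1b/TNFa pre-activated) + biotin-GST-cJun 1-79 + anti-pSer73 cJun; cpd titration, 15 min RT; ATP 10 uM start; Tris pH 7.6, MgCl2, DTT, vanadate; beads in EDTA buffer; AlphaScreen.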

Experiment [9] concerns the target Cytochrome P450 3A4 (Homo sapiens) (UniProt P08684). Put plainly: qHTS Assay for Inhibitors and Substrates of Cytochrome P450 3A4 (AID 884). Note: potency is the fitted concentration of half-maximal effect; nearly all actives have a fitted effect of over 50% in size. The following applies: recombinant CYP3A4, Luciferin-PPXE luminescence; series mostly up to 57.1 µM. Put shortly: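 Luminescent readout of luciferin produced by CYP3A4 (20 nM) dealkylation of Luciferin-PPXE, 25 uM (its KM). NADPH-driven reaction ran 60 min at RT after 10 min compound preincubation; data scaled to 57 uM ketoconazole as 100% inhibition.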
(In qHTS, concentration-response curves come from the screen itself.)

Experiment [10] shares this target. The experiment in a line: qHTS Assay for Activators of Cytochrome P450 3A4 (AID 885). Note: nearly all actives have a fitted effect of over 65% in size. The note with it: recombinant CYP3A4, Luciferin-PPXE luminescence, 60 min; series mostly up to 57.1 µM. The essentials: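 Activators are scored by enhanced luminescence from CYP3A4 conversion of luciferin-PPXE (25uM, equal to KM) to luciferin, after 60 min at RT with an NADPH-regenerating system.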

Experiment [11] concerns the target Cytochrome P450 2C19 (Homo sapiens) (UniProt P33261). The experiment in a line: qHTS Assay for Inhibitors and Substrates of Cytochrome P450 2C19 (AID 899). Note: potency is the fitted concentration of half-maximal effect; nearly all actives have a fitted effect of over 60% in size. The note with it: recombinant CYP2C19, luciferin-H EGE luminescence; series mostly up to 57.1 µM. The essentials: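 5 nM human CYP2C19 with 10uM Luciferin-H EGE (at KM) in 50mM KPO4, compound preincubated 10 min at 37C, then NADPH regeneration for 60 min at 37C. Luciferin read by luminescence after detection reagent; normalized to 57uM ketoconazole as full inhibition.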

For experiment [12], the target named is Dual specificity protein kinase CLK4 (Homo sapiens) (UniProt Q9HAZ1). Put plainly: qHTS Assay for Inhibitors of CDC-like Kinase 4 (Kinase-Glo Assay) (AID 1770). Note: nearly all actives have a fitted effect of over 65% in size. Note: potency is the fitted concentration of half-maximal effect. The following applies: recombinant Clk4, Kinase-Glo ATP depletion luminescence; series mostly up to 66.7 µM. The essentials:
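Recombinant human Clk4 (25 nM) phosphorylated RS repeat peptide (100 uM) with 1 uM ATP in Tris pH 7.5/MgCl2/EGTA/DTT/Triton buffer for 4.5 h at room temperature. Residual ATP was quantified by Kinase-Glo luciferase luminescence.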

The target is the same in experiment [13]. Put plainly: qHTS Assay for Inhibitors of CDC-like Kinase 4 (ADP-Glo Assay) (AID 1771). Note: nearly all actives have a fitted effect of over 70% in size. Note: potency is the fitted concentration of half-maximal effect. The note with it: recombinant CLK4, ADP-Glo luminescence; series mostly up to 80 µM. Put shortly: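 25 nM Clk4, 100 uM RS peptide, 1 uM ATP (final); 2 mM MgCl2, 0.5 mM EGTA, 2.5 mM DTT, 0.01% Triton X-100; 1 hr RT. ADP-Glo readout: ATP depletion 45 min, conversion/luciferase 30 min, luminescence.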

The target of experiment [14] is Ubiquitin carboxyl-terminal hydrolase 1 (Homo sapiens) (UniProt O94782). Put plainly: Inhibitors of USP1/UAF1: Pilot qHTS (AID 504865). Note: nearly all actives have a fitted effect of over 35% in size. Note: potency is the fitted concentration of half-maximal effect. The following applies: purified USP1/UAF1, Ub-rhodamine cleavage fluorescence; series mostly up to 54.9 µM. The essentials: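 USP1/UAF1 complex (1nM) preincubated with compound 15 min at room temperature, then Ub-Rho substrate (150nM final) added. Fluorescence read kinetically at 480/540 nm, 6 reads every 60 seconds. Buffer: 50mM HEPES pH 7.8, 0.5mM EDTA, 0.1 mg/ml BSA, 1mM TCEP, 0.01% Tween-20.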
Sequence of Ubiquitin carboxyl-terminal hydrolase 1 (Homo sapiens) (O94782 whole entry, looked up): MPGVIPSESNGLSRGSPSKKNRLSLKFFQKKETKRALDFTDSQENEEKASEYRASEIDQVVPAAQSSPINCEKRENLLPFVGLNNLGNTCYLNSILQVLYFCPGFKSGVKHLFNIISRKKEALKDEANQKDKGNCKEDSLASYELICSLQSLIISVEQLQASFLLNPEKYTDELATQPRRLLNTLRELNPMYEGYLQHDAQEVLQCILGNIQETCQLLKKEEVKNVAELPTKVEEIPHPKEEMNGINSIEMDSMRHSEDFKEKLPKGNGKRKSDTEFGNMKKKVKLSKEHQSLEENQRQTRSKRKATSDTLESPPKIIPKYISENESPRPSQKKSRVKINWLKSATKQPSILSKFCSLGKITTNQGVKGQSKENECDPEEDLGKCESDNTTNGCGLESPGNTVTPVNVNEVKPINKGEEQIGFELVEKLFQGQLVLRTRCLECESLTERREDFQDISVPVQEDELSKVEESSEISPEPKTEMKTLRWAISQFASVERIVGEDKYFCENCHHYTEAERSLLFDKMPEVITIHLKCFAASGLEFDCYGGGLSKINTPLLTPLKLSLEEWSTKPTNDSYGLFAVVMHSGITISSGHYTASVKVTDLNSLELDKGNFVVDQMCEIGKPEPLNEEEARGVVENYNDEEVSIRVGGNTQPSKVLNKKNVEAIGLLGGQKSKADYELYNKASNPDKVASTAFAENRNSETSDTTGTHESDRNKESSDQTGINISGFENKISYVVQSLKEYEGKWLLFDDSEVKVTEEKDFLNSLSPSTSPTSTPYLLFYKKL

A short description of experiment [15]: Primary qHTS for small molecule stabilizers of the endoplasmic reticulum resident proteome: Secreted ER Calcium Modulated Protein (SERCaMP) assay (AID 1508630). Note: % is set by controls: 0 for no effect and ±100 for the full control effect. The note with it: SH-SY5Y GLuc-SERCaMP (Gaussia luciferase released on ER calcium loss) secretion, thapsigargin, luminescence; series mostly up to 38.4 µM. Put shortly:
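The SH-SY5Y reporter protocol was run at 3 concentrations up to 38.3 uM (primary) or 11 concentrations (follow-up): 16 h compound, 100 nM thapsigargin for 4 h, then extracellular luciferase luminescence.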

Experiment [16] concerns the target Cytochrome P450 2C9 (Homo sapiens) (UniProt P11712). Put plainly: qHTS Assay for Inhibitors and Substrates of Cytochrome P450 2C9 (AID 883). Note: % is set by controls: 0 for no effect and ±100 for the full control effect; nearly all actives have a fitted effect of over 60% in size. The note with it: recombinant CYP2C9, luciferin-H luminescence, 60 min; series mostly up to 57.1 µM. The essentials: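 Human CYP2C9 (10nM) with Luciferin-H at 100uM (its KM) in 25mM KPO4; compound preincubated 10 min at 37C, then NADPH regeneration for 60 min at 37C. Luciferin read by luminescence after detection reagent; normalized to 57uM sulphaphenazole as full inhibition.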

Experiment [17] deals with Cytochrome P450 2D6 (Homo sapiens) (UniProt P10635). The experiment in a line: qHTS Assay for Inhibitors and Substrates of Cytochrome P450 2D6 (AID 891). Note: potency is the fitted concentration of half-maximal effect; nearly all actives have a fitted effect of over 60% in size. The following applies: recombinant CYP2D6, luciferin-ME EGE luminescence; series mostly up to 57.1 µM. Put shortly:
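Luminescent read-out of luciferin formed by 5 nM human CYP2D6 demethylating 30 uM Luciferin-ME EGE (Km level) over 60 min at room temperature after NADPH regeneration addition. Data normalized to full inhibition by 1.43 uM quinidine.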

Experiment [18] is described as follows: qHTS Assay for Identification of Small Molecule Agonists for Hypoxia Response Element Signaling Pathway (AID 914; active = well fitted activation curve with a large enough effect in the signal ratio, with a control signal flat, not every such curve was filed as active; the % refers to the signal ratio; note: % of control where 0% means no effect). The following applies: ME-180 (cervical carcinoma) HRE-bla reporter, beta-lactamase ratio, CoCl2, 17 h; activation: hits give high values. The essentials:
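Reporter activity (beta-lactamase, CCF4 460nm/530nm ratio) in HRE-bla ME-180 cells is recorded after 17 h compound exposure with EC50 CoCl2 at 37 degrees Celsius. AC50 values come from titration data.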

The target of experiment [19] is 3',5'-cyclic-AMP phosphodiesterase 4B (Homo sapiens) (UniProt Q07343). The experiment in a line: qHTS Assay for Inhibitors of PDE-IV (AID 607; active = well fitted activation curve with a large enough effect in the main read-out, with a control signal flat, not every such curve was filed as active; note: % of control where 0% means no effect). The note with it: HEK293 ACTOne CNG channel cells, membrane potential fluorescence; series mostly up to 22.9 µM. The essentials:
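The readout is membrane depolarisation from a cAMP-sensing CNG channel, detected with a potential dye at ex 535/em 590. Cells were HEK293-derived (endogenous PDE-IV) at 1000 cells/well, titrated up to 22.9 uM final.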

Sequence of Cytochrome P450 3A4 (Homo sapiens) (P08684 whole entry, looked up): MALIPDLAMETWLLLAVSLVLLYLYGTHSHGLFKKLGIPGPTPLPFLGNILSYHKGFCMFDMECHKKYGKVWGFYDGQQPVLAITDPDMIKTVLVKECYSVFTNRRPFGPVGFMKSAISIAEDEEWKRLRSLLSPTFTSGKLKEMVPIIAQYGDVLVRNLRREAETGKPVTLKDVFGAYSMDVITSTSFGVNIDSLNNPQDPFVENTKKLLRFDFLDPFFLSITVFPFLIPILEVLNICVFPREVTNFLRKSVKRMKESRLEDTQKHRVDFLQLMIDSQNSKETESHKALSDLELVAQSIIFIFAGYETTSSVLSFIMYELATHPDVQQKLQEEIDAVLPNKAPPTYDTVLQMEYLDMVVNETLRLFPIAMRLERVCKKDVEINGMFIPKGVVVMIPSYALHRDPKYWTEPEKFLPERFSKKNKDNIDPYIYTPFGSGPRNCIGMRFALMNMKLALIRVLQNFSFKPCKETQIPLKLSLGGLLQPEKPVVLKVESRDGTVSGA
Sequence of Cytochrome P450 1A2 (Homo sapiens) (P05177 whole entry, looked up): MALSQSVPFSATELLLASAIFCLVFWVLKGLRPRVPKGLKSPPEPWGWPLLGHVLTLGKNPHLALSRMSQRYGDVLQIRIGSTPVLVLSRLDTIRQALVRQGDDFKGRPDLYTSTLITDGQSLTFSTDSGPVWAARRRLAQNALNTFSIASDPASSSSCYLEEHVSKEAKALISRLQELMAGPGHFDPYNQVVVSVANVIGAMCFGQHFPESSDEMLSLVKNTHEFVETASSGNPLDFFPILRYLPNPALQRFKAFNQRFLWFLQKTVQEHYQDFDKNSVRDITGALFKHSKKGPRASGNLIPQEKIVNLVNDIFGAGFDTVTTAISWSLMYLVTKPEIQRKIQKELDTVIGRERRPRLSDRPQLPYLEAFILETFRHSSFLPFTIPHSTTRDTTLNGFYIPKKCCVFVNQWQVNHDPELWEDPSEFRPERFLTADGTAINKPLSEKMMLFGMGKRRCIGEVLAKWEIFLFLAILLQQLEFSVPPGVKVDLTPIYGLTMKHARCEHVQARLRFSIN
Sequence of 3',5'-cyclic-AMP phosphodiesterase 4B (Homo sapiens) (Q07343 whole entry, looked up): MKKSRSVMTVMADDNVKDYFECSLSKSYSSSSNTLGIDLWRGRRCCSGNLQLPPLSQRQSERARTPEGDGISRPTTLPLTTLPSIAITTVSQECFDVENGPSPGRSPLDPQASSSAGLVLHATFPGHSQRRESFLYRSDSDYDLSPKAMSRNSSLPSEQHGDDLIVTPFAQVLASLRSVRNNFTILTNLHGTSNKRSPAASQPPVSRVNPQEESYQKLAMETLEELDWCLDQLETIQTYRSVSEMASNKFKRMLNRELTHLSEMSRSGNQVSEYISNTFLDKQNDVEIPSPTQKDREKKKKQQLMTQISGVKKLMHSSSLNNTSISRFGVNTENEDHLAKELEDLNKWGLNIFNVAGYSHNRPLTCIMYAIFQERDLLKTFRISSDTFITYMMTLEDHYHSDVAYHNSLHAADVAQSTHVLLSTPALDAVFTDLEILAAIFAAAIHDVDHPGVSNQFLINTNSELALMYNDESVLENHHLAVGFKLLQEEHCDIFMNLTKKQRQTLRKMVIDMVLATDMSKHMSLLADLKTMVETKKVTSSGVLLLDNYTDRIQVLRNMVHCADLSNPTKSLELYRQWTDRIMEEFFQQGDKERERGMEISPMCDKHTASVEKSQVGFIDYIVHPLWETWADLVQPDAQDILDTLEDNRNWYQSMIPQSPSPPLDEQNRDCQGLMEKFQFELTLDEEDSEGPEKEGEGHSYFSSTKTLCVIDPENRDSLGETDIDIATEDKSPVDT
Sequence of Dual specificity protein kinase CLK4 (Homo sapiens) (Q9HAZ1 whole entry, looked up): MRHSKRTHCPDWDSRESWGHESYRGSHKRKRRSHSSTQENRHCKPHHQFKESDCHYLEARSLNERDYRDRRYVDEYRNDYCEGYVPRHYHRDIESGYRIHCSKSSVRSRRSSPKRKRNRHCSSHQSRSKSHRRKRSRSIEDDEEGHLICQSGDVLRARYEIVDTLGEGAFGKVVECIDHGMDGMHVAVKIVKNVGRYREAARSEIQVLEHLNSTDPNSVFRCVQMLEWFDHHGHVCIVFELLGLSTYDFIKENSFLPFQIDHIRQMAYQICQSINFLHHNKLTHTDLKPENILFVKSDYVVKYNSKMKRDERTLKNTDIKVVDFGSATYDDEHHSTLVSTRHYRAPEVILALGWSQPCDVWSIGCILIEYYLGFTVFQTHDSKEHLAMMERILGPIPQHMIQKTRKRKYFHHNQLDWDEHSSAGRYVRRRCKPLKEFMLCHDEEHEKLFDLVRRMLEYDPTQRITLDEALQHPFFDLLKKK
Sequence of Cytochrome P450 2C9 (Homo sapiens) (P11712 whole entry, looked up): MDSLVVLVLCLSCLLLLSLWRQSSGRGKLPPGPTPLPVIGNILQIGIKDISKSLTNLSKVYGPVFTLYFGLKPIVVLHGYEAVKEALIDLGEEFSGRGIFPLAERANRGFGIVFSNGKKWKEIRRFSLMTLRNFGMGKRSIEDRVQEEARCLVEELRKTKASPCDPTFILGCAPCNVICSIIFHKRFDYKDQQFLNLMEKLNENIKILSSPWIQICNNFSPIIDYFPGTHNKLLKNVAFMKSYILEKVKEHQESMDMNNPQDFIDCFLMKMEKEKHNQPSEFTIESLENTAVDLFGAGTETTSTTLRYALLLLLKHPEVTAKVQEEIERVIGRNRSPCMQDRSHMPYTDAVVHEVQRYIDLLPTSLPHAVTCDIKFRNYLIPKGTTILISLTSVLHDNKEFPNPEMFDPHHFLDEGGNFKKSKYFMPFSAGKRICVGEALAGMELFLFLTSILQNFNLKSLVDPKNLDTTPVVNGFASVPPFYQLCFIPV

As to `COc1cccc(-c2nc(NCc3cccs3)c3ccccc3n2)c1`, the Potency is > 11.4 µM in experiment [1]; 0.316 µM (active) in experiment [3]; > 46 µM in experiment [6]; > 46 µM in [7]; 3.16 µM (active) in experiment [9]; 3.16 µM (active) in experiment [11]. For the same compound, the Potency in experiment [12] was 17.8 µM (active); in experiment [13], 15.8 µM (active); in [14], 20 µM (active). Moreover, the activity change, negative = inhibition was 9.31% in [2] and -22.6% in experiment [4]. The activity, negative = inhibition in [5] was -12.6%. The Potency result in [8] and in [10] was “inactive” each time. Further, in [15], the result was inactive.

As to `CC(=O)NCCNc1nc(-c2ccccc2C)nc2ccccc12`, the Potency in [1] was > 11.4 µM; in experiment [3], 6.31 µM (active); in experiment [6] it was > 46 µM; in [7], > 46 µM; in experiment [9] it was 5.01 µM (active); in experiment [17] it was 5.01 µM (active). Besides, the values for the Potency in experiment [12] and in experiment [13] were 22.4 µM (active) and 15.8 µM (active), respectively. Also, the results for the activity change, negative = inhibition in experiment [2], in experiment [4] and in experiment [16] were 7.34%, -9.21% and 46.4% [at 2.29 µM], respectively. For the same compound, the activity, negative = inhibition in experiment [5] is 7.37%. The Potency result in [8], in [10] and in experiment [14] was “inactive” throughout. For the same compound, the activation in experiment [18] was -1%. Moreover, the result in [15] was inactive.

On to `Cc1cnc(CNc2ccnc(-c3cccnc3)n2)cn1`, for which the Potency in experiment [1] is > 11.4 µM; in experiment [3], 7.94 µM (active); in experiment [6], > 46 µM; in [7], > 46 µM; in [9] it was 5.01 µM (active); in [12], 15.8 µM (active). For the same compound, the Potency in experiment [13] is 15.8 µM (active). In addition, the activity change, negative = inhibition is 16.6% in experiment [2] and 21.5% [at 2.29 µM] in experiment [16]. In experiment [5], the activity, negative = inhibition is 13.3%. The Potency result in experiment [8], in [19], in experiment [10] and in [14] was “inactive” each time. The outcome in experiment [15] was inactive.

On to `CNc1nc(-c2ccoc2)nc2ccccc12`, for which the Potency was > 11.4 µM in experiment [1], 0.398 µM (active) in experiment [3], > 46 µM in experiment [6] and > 46 µM in experiment [7]. For the same compound, the activity change, negative = inhibition in [2] was 0.93%; in experiment [4], -22.3%. Moreover, in experiment [5], the activity, negative = inhibition is 8.64%. For the same compound, the Potency entry in experiment [8], in experiment [19], in experiment [10], in experiment [12] and in experiment [13] was “inactive” in each case. Besides, the result in experiment [15] was inactive.

Take `Cc1cnc(CNc2ncnc3ccc(-c4cccc(NS(C)(=O)=O)c4)cc23)cn1`: the Potency in [1] was > 11.4 µM; in experiment [3], 3.98 µM (active); in experiment [6], > 46 µM; in experiment [7] it was > 46 µM; in experiment [12], 25.1 µM (active); in [13] it was 15.8 µM (active). The results for the activity change, negative = inhibition in [2] and in experiment [16] were -5.16% and 32.5% [at 2.29 µM], respectively. Besides, the activity, negative = inhibition in experiment [5] is -9.12%. For the same compound, the Potency result in experiment [19], in experiment [10] and in experiment [14] was “inactive” each time. Moreover, in experiment [15], the result was inactive.
